# Screens (PubChem)
# The list is not random: actives were taken first. Their share in the collection is about 10%.
# GLA inh pH 4.5 – inhibitors of human alpha-galactosidase A at pH 4.5; activity change, negative = inhibition, % at 105 µM; P06280; AID 1467; 230,000 tested, under 10 active; purified enzyme, 4-MU-alpha-Gal fluorescence, pH 4.5;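 further: 0% = full activity with enzyme and -100% = basal without enzyme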
# ALDH1A1 inh – ALDH1A1 (human) enzyme inhibition. Purified ALDH1A1, NADH fluorescence, propionaldehyde substrate. 7.3% of 220,000 active. AID 1030. Potency, µM (highest dose often 75.3 µM), without a hit: top-dose activity, negative = inhibition, actives largely listed as inhibitors; active means well fitted inhibition curve with a large enough effect, not every such curve was filed as active; inconclusive means small, poorly fitted or top-dose-only effect, or another doubt; inactive means no such curve, though single readings can be large or run the other way;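 further: potency means the concentration at half of the fitted maximal effect; plate controls were no enzyme wells and a reference inhibitor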
# PNC inhibitor – perinucleolar compartment assembly inhibition; PC3M PTB-GFP, PNC prevalence imaging, 16 h; active compounds read low; activity change (PNC), negative = inhibition, % at 10 µM; 3.1% of 140,000 active; AID 2417;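 active means readout at or below -70, meaning at least 70% loss of cells showing the perinucleolar compartment, a nuclear body marking cancer cells; inconclusive means readout between -30 and a set limit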;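 further: plate controls were DMSO wells for no effect and camptothecin positive control wells for full effect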
#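 Compounds are pinned in duplicate onto adhered PC3M cells stably expressing GFP-tagged PTB and incubated 16 h at 37 C. Cells are then fixed, nuclei stained with Hoechst, and PNC-positive cells counted.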
# ALOX12 inhib – inhibitors of human 12-lipoxygenase (ALOX12). 0.12% of 150,000 active. purified 12-hLO, xylenol orange hydroperoxide absorbance. Potency, µM (series often up to 57.1 µM), without a hit: top-dose activity change, negative = inhibition, hits mostly inhibitors. P18054; further: potency means the concentration at half of the fitted maximal effect; nearly all actives have a fitted effect of over 55% in size
#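 150 nM 12hLO, 25 mM Hepes pH 7.0 + 0.01% Triton X-100; cpd preinc 15 min RT; 40 uM arachidonic acid, 30 min RT; Fe-XO 30 min; A573/A405 ratio as read-out.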
# GLA spleen mod – alpha-galactosidase A (human) modulation; human spleen homogenate, 4MU-alpha-Gal fluorescence, 40 min; Potency, µM (highest dose often 80 µM), inactives show at the top dose activity change, negative = inhibition, usual class: inhibitors; 0.008% of 240,000 active; AID 2107;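 further: potency means the concentration at half of the fitted maximal effect; 0% = enzyme with vehicle and -100% = no enzyme basal signal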
# Target sequence (P06280 32-429 limits assumed): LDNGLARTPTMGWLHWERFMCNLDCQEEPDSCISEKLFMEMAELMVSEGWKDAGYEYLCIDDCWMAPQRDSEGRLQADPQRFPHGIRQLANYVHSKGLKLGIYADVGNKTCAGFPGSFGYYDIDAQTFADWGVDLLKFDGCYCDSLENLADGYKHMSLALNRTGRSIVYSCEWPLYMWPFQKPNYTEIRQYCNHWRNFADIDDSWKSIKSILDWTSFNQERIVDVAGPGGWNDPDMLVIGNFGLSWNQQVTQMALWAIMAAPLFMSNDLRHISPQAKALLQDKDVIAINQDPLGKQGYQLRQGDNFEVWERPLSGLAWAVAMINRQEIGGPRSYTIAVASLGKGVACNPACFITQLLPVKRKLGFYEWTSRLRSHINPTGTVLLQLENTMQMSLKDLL
#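 Spleen homogenate 1 ug + cpd (titration) + 4-MU-alpha-D-galactopyranoside 1 mM; 37C 40 min; 50 mM citrate/phosphate pH 5.0, 0.01% Tween-20; stop pH 10; fluorescence 365/440; AC50 via Hill.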
# HPGD inh – inhibitors of human 15-hydroxyprostaglandin dehydrogenase (HPGD). 4.3% of 150,000 active. purified HPGD, NADH fluorescence kinetic, PGE2 substrate. Potency, µM, for the others: top-dose activity change, negative = inhibition, usual class: inhibitors. P15428; active means well fitted inhibition curve with a large enough effect, not every such curve was filed as active; inconclusive means small, poorly fitted or top-dose-only effect, or another doubt; inactive means no such curve, though single readings can be large or run the other way; further: potency means the concentration at half of the fitted maximal effect
# Target sequence (P15428 whole entry, looked up): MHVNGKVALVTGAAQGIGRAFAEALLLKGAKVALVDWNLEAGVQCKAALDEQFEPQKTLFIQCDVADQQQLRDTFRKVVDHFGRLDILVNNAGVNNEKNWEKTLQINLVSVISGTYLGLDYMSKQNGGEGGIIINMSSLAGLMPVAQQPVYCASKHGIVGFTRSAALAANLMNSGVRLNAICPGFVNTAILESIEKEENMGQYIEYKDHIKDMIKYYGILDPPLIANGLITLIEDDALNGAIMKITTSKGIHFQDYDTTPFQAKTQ
#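 NADH formation kinetics: reaction with 30 uM PGE2 and 1 mM NAD+ (final), 20 nM enzyme, Tris-HCl pH 8 with Tween 20, after 15 min compound preincubation at room temperature. Fluorescence change, last versus first of five reads.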
# * marks the source's active call; other numbers are inactive results; ? = inconclusive; . = not tested or not shown; [ ] = remark or other dose. Unless noted, the call rests on the fitted dose curve; in most records, active means well fitted curve in the direction sought with a large enough effect; inconclusive means small, poorly fitted or top-dose-only effect, or another doubt; inactive means no such curve, though single readings can be large; an effect the other way counts as inactive or inconclusive. Unless noted, on the % scale 0 is the no-effect control and ±100 the full control effect.
SMILES,GLA inh pH 4.5,ALDH1A1 inh,PNC inhibitor,ALOX12 inhib,GLA spleen mod,HPGD inh
OC1CCN(c2c3c(nc4cc(-c5ccc(F)cc5)nn24)CCC3)CC1,-1.1,6.5%,13.7,-28.8%,2.2%,-18.7%
Cc1ccc(C(C)C)c(OCc2ccc(-c3nnco3)cc2)c1,-8.7,-12.2%,42.1,-14.0%,0.3%,10µM*
O=C(CCC(=O)CCN1CCCCC1)CCN1CCCCC1,5.9,0.631µM*,?,-4.4%,-3.2%,-4.0%
Oc1ccccc1-c1cc(-c2ccco2)[nH]n1,9.9,14.1µM*,24.1,-26.5%,1.6%,?
O=C(c1ccc([N+](=O)[O-])cc1)N1CCN(Cc2ccccc2[N+](=O)[O-])CC1,6.1,10µM*,.,.,-9.5%,.
COc1cccc([C@@H]2Oc3ccc(Br)cc3C[C@H]2OC(=O)Nc2cc(OC)c(OC)c(OC)c2)c1,-2.8,-6.4%,.,.,-3.9%,-11.0%
CCOC(=O)c1c(C)[nH]c(C)c1C(=O)CSc1nnc(-c2ccncc2)n1Cc1ccccc1,2.8,-1.0%,-10.0,7.7%,7.7%,-18.9%
O=c1c(-c2nnc(SCc3ccc(Cl)c(Cl)c3)o2)cccn1Cc1ccccc1,?,?,41.6,10.1%,13.7%,?
CC(=O)C(Cc1ccccc1)NC(=O)CCl (configuration not stated),1.0,22.4µM*,.,.,0.0%,.
CCOc1ccc(NC(=O)CSc2nnc(-c3ccccc3Cl)n2Cc2ccco2)cc1,-7.8,14.1µM*,7.5,-10.8%,12.7%,.
CCc1ccc(C2=NN(C(C)=O)C(c3ccco3)C2)cc1 (configuration not stated),-2.6,-6.8%,.,.,12.9%,.
Cc1ccc(O)c(-c2cc(C(=O)NCc3ccc4c(c3)OCO4)[nH]n2)c1,-11.3,?,20.2,1.2%,6.1%,3.16µM*
N#CCc1ccccc1[N+](=O)[O-],.,25.1µM*,.,-4.8%,1.3%,8.91µM*
Oc1ccc(C=Nc2ccc(N3CCOCC3)cc2)c(O)c1,-4.9,-12.4%,15.7,-14.7%,-3.7%,-13.4%
Cc1cc2c(cc1C)NC(c1c(C)n(C)n(-c3ccccc3)c1=O)C1=C(CC(C)(C)CC1=O)N2 (configuration not stated),-9.5,22.4µM*,33.8,-7.0%,13.4%,-18.7%
N=c1cc(C2(O)CCCCC2)n2c(nc3ccccc32)s1,4.4,1.1%,?,0.0%,6.1%,-15.0%
COc1ccc2c(c1)CC/C(=C\Nc1ccc3c(c1)OCO3)C2=O,2.7,2µM*,5.3,?,-0.9%,-29.8%
CC(=O)N(C(C)=O)n1c(C)nc2sc3c(c2c1=O)CCCC3,7.9,9.6%,.,.,10.2%,.
O=C(c1cn(-c2ccccc2)nc1-c1cccs1)N1CCN(c2ccccc2)CC1,-6.2,?,-83.1*,-8.9%,5.2%,-17.4%
COc1cccc(NC2=C(Cl)C(=O)OC2OC(=O)c2ccco2)c1 (configuration not stated),-0.6,-0.9%,.,.,-0.7%,.
NC(=O)C1O[C@@H](O)[C@H](O)[C@@H](O)[C@H]1O (some centres not stated),.,.,.,.,4.5%,.
COc1ccc(OC)c(N(CC(=O)Nc2cccnc2)S(=O)(=O)c2ccc(OC)c(OC)c2)c1,-4.4,9.3%,-109.2*,0.2%,-0.1%,15.8µM*
Cn1nnc(NC(=O)c2ccccc2)n1,13.1,7.6%,-95.3*,5.8%,7.3%,1.8%
O=[N+]([O-])c1ccccc1Nc1ccccc1,6.6,16.1%,.,-4.8%,-3.2%,-20.2%
CCCCCCC1CC(=O)NC(=S)N1 (configuration not stated),-5.5,3.98µM*,.,.,9.2%,.
SMILES,GLA inh pH 4.5,ALDH1A1 inh,PNC inhibitor,ALOX12 inhib,GLA spleen mod,HPGD inh
CC1NC2(C(=O)N(Cc3ccccc3)c3ccccc32)C2C(=O)N(c3ccccc3)C(=O)C12 (configuration not stated),0.5,14.1µM*,-20.8,4.4%,-0.9%,-14.9%
N#Cc1c(N2C(=O)C3C4C=CC(C4)C3C2=O)sc2c1CCC2 (configuration not stated),-0.5,17.8µM*,11.3,-3.9%,-0.6%,-12.4%
C/C(=N\NC(=O)c1ccc(N(C)C)cc1)c1ccc(C)c(C)c1,2.6,14.1µM*,-10.7,-3.4%,-1.9%,.
Cc1cc(NC(=O)CSc2ncnc3sc(C)c(C)c23)no1,18.8,6.8%,.,.,5.0%,.
COc1ccc(NC(=O)C(NS(=O)(=O)c2ccc3c(c2)CCCN3C(C)=O)C(C)C)c(OC)c1 (configuration not stated),2.8,?,-2.6,-10.6%,-6.4%,-6.8%
Cn1c(CN2CCCCC2)nc2cc([N+](=O)[O-])ccc21,-0.6,11.2µM*,.,.,-6.3%,.
Cc1nc2ncnn2c(N2CCCC(C(=O)Nc3ccc4c(c3)CCC4)C2)c1C (configuration not stated),10.7,?,-11.5,-5.5%,12.2%,28.2µM*
O=C(CSc1cnc2ccccc2n1)c1ccc(F)cc1,-1.3,25.1µM*,56.9,-3.9%,-8.8%,-28.0%
CCn1c(=O)c([N+](=O)[O-])c(NC2CCS(=O)(=O)C2)c2ccccc21 (configuration not stated),8.2,.,.,.,0.6%,.
CC1CN(C(=O)c2scc3c2OCCO3)CC(C)O1 (configuration not stated),0.2,8.8%,42.8,-4.5%,-2.2%,-10.7%
CCN(CC)S(=O)(=O)c1ccc(NS(=O)(=O)c2cccc(C)c2)cc1,2.4,3.3%,-24.3,-0.5%,3.4%,-3.9%
CC(=O)Nc1ccc(C(=O)NC(CC(=O)O)c2ccc(Cl)cc2)cc1 (configuration not stated),5.3,-12.5%,-3.6,4.1%,-6.9%,-13.3%
Cc1cc(N)n(-c2ccc([N+](=O)[O-])cc2)n1,-0.5,5.9%,.,.,-6.1%,.
Cc1cccc(Nc2nc(-c3cccs3)cs2)n1,3.9,?,-105.2*,17.8µM*,-4.1%,-20.2%
N#C/C(=C\c1cc(O)c(O)c(O)c1)C(N)=O,-10.9,.,.,.,-29.8%,.
CC(C)NC(=O)c1ccc2c(=O)n(C3CCCC3)c(=S)[nH]c2c1,4.9,0.447µM*,?,-6.4%,6.2%,-4.6%
O=C(CN1CCCCCC1)Nc1ccccc1F,-28.1,?,-84.6*,-5.2%,3.1%,-20.6%
O=C(CSc1ncn(-c2ccccc2)n1)c1cccs1,3.5,?,-15.9,-5.2%,11.3%,8.91µM*
OCCCSCCO,.,6.5%[13.5 µM],.,0.7%[11.4 µM],.,-1.6%
O[C@@](CCN1CCCCC1)(c1ccccc1)C1CCCCC1,0.1,-5.7%[20.9 µM],.,-0.2%[25.6 µM],3.4%[29.1 µM],-4.7%
N#CC1=C(S)N(c2ccccc2)C(c2ccco2)NC1=O (configuration not stated),-8.7,-2.9%,.,.,3.1%,.
O=C(N/N=C/C1CC2CCC1C2)c1c[nH]c2ccccc12 (configuration not stated),-12.2,14.1µM*,.,.,3.7%,.
CCc1ccc(NC(=O)C(=O)NCCN2CCN(S(C)(=O)=O)CC2)cc1,-0.8,-1.2%,.,.,-6.8%,.
C=C1C(=O)[C@]23[C@H](O)[C@H]1CC[C@H]2[C@@]12COC3(O)[C@H](O)[C@@H]1C(C)(C)CC[C@@H]2O,-0.6,8.8%,.,-11.9%[0.00818 µM],-3.0%,?
CCOC(=O)c1c(C)[nH]c(C)c1C(=O)COC(=O)c1ccc(OC)c(OC)c1,0.2,4.2%,.,.,11.3%,.
Cc1ccc2c(CC(=O)NCCc3ccc(S(N)(=O)=O)cc3)coc2c1,-23.2,.,.,.,7.2%,.
Cc1cccc(C(=O)N[C@H](C(=O)Nc2ccc(S(=O)(=O)NC3=NCCCCC3)cc2)C(C)C)c1,-6.7,20µM*,.,.,6.9%,.
Cc1cccc(CNc2ncncc2-c2cccc(NS(C)(=O)=O)c2)c1,4.5,?,.,-5.3%,0.5%,15.8µM*
